Laboratory results as given in PubChem BioAssay AID977622 (Broad Institute, 2014).
Fewer than 10 of roughly 1,900 compounds were called active. Roughly 39% stayed inconclusive and do not appear here.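 The calls were made as follows: active = Green signal of the normal strain falls at least twice as much as red signal of the resistant mutant, with overall culture growth loss under a set limit; inconclusive = no clear call, values can overlap the other calls; inactive = the rest.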 The list is a sample of the results.

Key:
[1] = wild-type E. coli growth inhibition versus h38 humanized strain – h38 mutant RFP, wild-type GFP, cherry-pick, dose response (AID 977622); conditions: activity change: E. coli mixed culture, total growth OD600 at 50 uM, at 50 µM
[2] = tested on: E. coli h38 humanized mutant ribosome RFP fluorescence, mixed culture, 24 h; test: as above; conditions: h38 mutant RFP at 50 uM; at 50 µM

SMILES	activity change [1]	outcome [1]	activity change [2]
O=C(Nc1c(S(=O)(=O)c2ccc(Cl)cc2)csc1Br)c1ccccc1Cl	9.68%	inactive	8.46%
O=C(CCc1nc2ccccc2s1)OCC(=O)c1ccccc1	6.3%	inactive	-0.655%
Cc1ccc2nc(N(CCN(C)C)C(=O)C3CCN(S(=O)(=O)c4cccs4)CC3)sc2c1	-21.5%	inactive	–
Cc1cccc(-c2ccc([C@@H]3[C@@H](CO)N4CCCCN(S(=O)(=O)c5ccccc5C)C[C@@H]34)cc2)c1	-8.54%	inactive	21%
COc1ccc(C#Cc2ccc([C@H]3[C@@H](CO)N4CCCCN(C(=O)Nc5cccc(F)c5)C[C@H]34)cc2)cc1	-17.6%	inactive	73.7%
Cc1cc(C)n(CC(O)COc2ccc3ccccc3c2)n1 (centres undefined)	4.91%	inactive	10.9%
N#Cc1nc(COc2cccc(Cl)c2)oc1N1CCCC1	-6.55%	inactive	–
COc1ccc(CC(=O)NCc2csc(-c3cccs3)n2)cc1OC	-8.86%	inactive	-8.02%
Cc1ccc(-n2c(SCC(N)=O)nnc2-c2cnccn2)cc1	-6.07%	inactive	-24.8%
COc1ccc(C)c2sc(N(CCN(C)C)C(=O)c3ccc(S(=O)(=O)N(C)c4ccccc4)cc3)nc12	-16.8%	inactive	11%
CCCc1nc2ccc(Br)cn2c1Cc1cccc(Cl)c1	-8.44%	inactive	4.58%
CS(=O)(=O)c1ccc(Cl)c(NC(=O)COC(=O)c2c(Cl)cccc2Cl)c1	-7.03%	inactive	-3.81%
COc1ccc(Cc2c(-c3cccc(Cl)c3)nc3ccc(Cl)cn23)c(C)c1	-9.93%	inactive	1.24%
OC1CCN(c2c3c(nc4cc(-c5cccc(F)c5)nn24)CCCC3)CC1	-19%	inactive	-5.04%
CN(Cc1ccccc1NS(=O)(=O)c1ccc(Cl)cc1)C1CCCCC1	4.68%	inactive	25.7%
O=C1c2ccccc2CSc2c(O)cccc21	-41.7%	inactive	-51.2%
CCN(CC)CCNC(=O)c1cc2cc3ccc(OC)cc3nc2o1	-17.2%	inactive	-1.99%
C[C@H](CO)N1C[C@H](C)[C@@H](CN(C)C(=O)CCCN(C)C)OCCCC[C@H](C)Oc2ccc(NC(=O)Nc3cccc4ccccc34)cc2C1=O	1.54%	inactive	-2.48%
COc1ccccc1NC(=O)COC(=O)Cc1c[nH]c2ccccc12	-29.2%	inactive	-34.7%
NC(=O)c1ccsc1NC(=O)COC(=O)Cc1ccc(F)cc1	-13.5%	inactive	-23.2%
COc1cccc(C(=O)Nc2nnc(S(=O)(=O)N(C)Cc3ccccc3)s2)c1	-30.6%	inactive	-13.1%
Cc1noc(C)c1NC(=O)Nc1ccc2c(c1)C(=O)N([C@H](C)CO)C[C@@H](C)[C@@H](CN(C)C(=O)Nc1ccc3c(c1)OCO3)OCCCC[C@@H](C)O2	-6.3%	inactive	-16.3%
